Most compounds without a hit are left out; they make up all but 4.3% or so of the library.
Peg3 prom inh – Peg3 promoter activity inhibition; HeLa PEG-Prom luciferase reporter, luminescence, overnight; 360,000 compounds, 1.7% hits; inhibition, % at 20 µM; AID 588405;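 active means inhibition of at least 50% at 20 µM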
CF NFkB inh – inhibitors of cystic fibrosis induced NF-kB | 360,000 compounds, 0.86% hits | inhibition, % at 5 µM | KKLEB NF-kB-GFP reporter, PAF-induced, GFP fluorescence overnight;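 active means at least 50% inhibition at 5 µM, scaled per plate between neutral and stimulator controls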;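 further: PAF is a Pseudomonas aeruginosa culture filtrate used as stimulus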
HIF-2a block – HIF-2a inhibition | inhibition, % at 18.8 µM | AID 624352 | 360,000 compounds, 0.72% hits | 786-0 RCC cells HIF-2a reporter, luciferase luminescence, overnight;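 active means inhibition of the luminescence signal of 40% or more relative to plate controls, in a single-dose primary screen at 18.75 µM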
KKLEB cytotox – counter-screen for CF NF-kB inhibitors: cytotoxicity | KKLEB CF airway cells viability, ATPlite luminescence, overnight; hits give low values; cells stimulated with P. aeruginosa culture filtrate | 360,000 compounds, 0.36% hits | activity change (cytotoxicity), % at 5 µM | AID 602141;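 active means corrected activity change at or below -50% at 5 µM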
CHOP inh – blocks CHOP induction under ER stress; CHO-K1 CHOP-promoter luciferase, tunicamycin-induced, 15-18 h; inhibition, % at 10 µM; 220,000 compounds, 3.8% hits; AID 2732;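 active means compounds that reduced the stress-induced luciferase reporter signal by more than about 70% of percent inhibition, limit read from the data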
TRPM1 prom inh – MITF TRPM1 promoter inhibition in SK-MEL-5 cells. inhibition, % at 12.5 µM. 330,000 compounds, 0.83% hits. AID 488899. SK-MEL-5 TRPM1 promoter luciferase, 24 h;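 active means mean inhibition across replicates of 60% or more, whatever share of single replicates reaches that level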
Each line names hits and unclear results; the compound was inactive in the other large screens.

Cc1cc(NC2CCCCC2)nc(-c2ccccc2O)n1	CHOP inh 87
Cc1cc(OC(C)C)nc(-c2ccccc2O)n1	none
Cc1cc(C)c[n+](C2=C([O-])c3ccccc3C(=O)/C2=N\S(=O)(=O)c2cccs2)c1	TRPM1 prom inh 105
Cc1nc(Nc2ccc(S(=O)(=O)N3CCCCC3C)cc2)c2nnn(Cc3ccccc3)c2n1 (configuration not stated)	CHOP inh 74
Cc1cc(C)n(-c2nc(SCC(=O)O)c3c4c(sc3n2)COC(C)(C)C4)n1	none
NC(=O)C1(N2CCCCC2)CCN(C(=O)c2cc(COc3c(F)cccc3F)on2)CC1	none (no result: CHOP inh, TRPM1 prom inh)
Cc1cccc(OCC(=O)NNC(=O)c2ccc3nc[nH]c3c2)c1	none (no result: CHOP inh)
Cc1nc(SCc2cccnc2)[nH]c(=O)c1C	none (no result: CHOP inh)
Cc1ccc(NC(=O)c2ccc([N+](=O)[O-])s2)cc1S(=O)(=O)N1CCOCC1	TRPM1 prom inh 92 (no result: CHOP inh)
CC1OC(OC2C(OC3C(O[C@H]4CC[C@]5(C)C6C=C[C@]78OC[C@@]9(CC[C@@H](C)[C@H](C)C97)[C@H](O)C[C@@]8(C)[C@]6(C)CC[C@H]5C4(C)C)OC(C)C(O)C3O)OC(CO)C(O)C2O)C(O)C(O)C1O (some centres not stated)	CHOP inh 101 (no result: Peg3 prom inh, CF NFkB inh, HIF-2a block, KKLEB cytotox, TRPM1 prom inh)
CC(NCC(O)COC1CCC(C(C)(C)C)CC1)c1ccccc1 (configuration not stated)	Peg3 prom inh 64, CHOP inh 90
COc1ccccc1NC(=O)NCCN1CCN(c2cccc(Cl)c2)CC1	none (no result: CHOP inh)
CCN(c1ccccc1)S(=O)(=O)c1cc(C(=O)Nc2ccc(F)c(F)c2)ccc1F	CHOP inh 71
O=C(NC(=S)Nc1cc(Cl)ccc1Cl)c1ccco1	none (no result: CHOP inh, TRPM1 prom inh)
Cc1[nH]n(-c2ccccc2)c(=O)c1N=Nc1ccccc1	CHOP inh 95
CCc1cccc2c(C(=O)Cn3nnc(-c4ccc(OC)c(OC)c4)n3)c[nH]c12	CHOP inh 72
O=C1/C(=C/c2cccnc2)SC(=S)N1N1CCOCC1	none
CCCCCCCOC(=O)C[N+](C)(C)CCOC1CC2CCC1(C)C2(C)C (configuration not stated)	Peg3 prom inh 99, CHOP inh 93, TRPM1 prom inh 94
O=c1c2ccccc2nc(CSc2nnnn2-c2ccccc2)n1-c1ccccc1Cl	CHOP inh 71
COCCN1CC(=O)N(c2cccc(C)c2C)C(c2ccc(Cl)cc2)C1=O (configuration not stated)	none
CCCNc1nc(Nc2ccc(C)cc2)nc(N2CCCC2)n1	CHOP inh 70
Cc1ccc(S(=O)(=O)N(CCCO)CC(O)CON=C2c3ccccc3-c3ccccc32)cc1 (configuration not stated)	Peg3 prom inh 51.8
CCc1ccc(Nc2ncc3c(n2)CC(C)CC3=O)cc1 (configuration not stated)	CHOP inh 73
COc1ccccc1NC(=O)COC(=O)c1cc2ccccc2cc1O	none (no result: CHOP inh)
CC(C)(C)OC(=O)N1CCC[C@H]1C(=O)N/N=C/c1cccc2nccnc12	none (no result: TRPM1 prom inh)
COc1cccc(NC(=O)[C@@H]2CCC(=O)N2C2OC(=O)c3ccccc32)c1 (some centres not stated)	none (no result: CHOP inh)
CC(C)C[C@H]1CN=C(Nc2ccccc2)N1CC1CCC(C(C)(C)C)CC1 (some centres not stated)	Peg3 prom inh 103, TRPM1 prom inh inconclusive (no result: CHOP inh)
Cc1ccc(NC(=O)C(OC(=O)c2ccc(F)cc2)c2ccccc2)cc1Cl (configuration not stated)	CHOP inh 73
CCN(Cc1ccccc1)C(=O)c1cc(-c2ccc(OC)c(OC)c2)nc2ccccc12	none (no result: CHOP inh)
O=C(Nc1cccc2ccccc12)c1csc([C@@H]2C[C@H](O)[C@@H](CO)O2)n1	none (no result: CHOP inh, TRPM1 prom inh)
O=C(CC(=O)Nc1cccc(F)c1)Nc1cccc(F)c1	none (no result: CHOP inh)
CCN=c1scc(-c2ccco2)n1/N=C/c1ccc(OC)c(O)c1	none
CCc1ccc(Oc2nnnn2-c2ccc(C(N)=O)cc2)cc1	none
O=C1NN(c2ccccc2)C(=O)/C1=C/c1ccc(Sc2cccc3ccccc23)o1	CHOP inh 104
CCOc1ccc(NS(=O)(=O)c2ccc3c(c2)CCN3C(=O)C2CCC2)cc1	CHOP inh 81.9
CCc1nnc(NC(=O)CSc2nc(-c3ccccc3)nc3ccccc23)s1	CHOP inh 90
O=C(CCCCn1c(=O)c2ccccc2n(Cc2ccccc2F)c1=O)NC1CCN(Cc2ccccc2)CC1	CHOP inh 79
COc1cc(OC)cc(-c2sc3ccc(OC)cc3c2C#CC2(N)CCCCC2)c1	Peg3 prom inh 94.9 (no result: CHOP inh)
Cc1cccc(C)c1OCc1nc2ccccc2c(=O)n1/N=C/c1c[nH]c2ccccc12	CHOP inh 84.9
COCC(Cc1ccccc1)NC(=O)Cn1cc(C)c(=O)[nH]c1=O (configuration not stated)	none (no result: CHOP inh)
CC(C)CCCCCCNC(=S)Nc1ccc(S(=O)(=O)N2CCOCC2)cc1	Peg3 prom inh 61.6, CF NFkB inh 51.7, CHOP inh 76.5
Cc1ccc(N=Nc2ccc3ccccc3c2O)cc1	KKLEB cytotox -63 (no result: CHOP inh)
Cc1nn(-c2ccccc2)c(C)c1/C=N/NC(=O)c1cc(C(C)(C)C)[nH]n1	none
COc1ccc(/C=C/C(=O)Oc2ccc(/C=N/NC(=O)c3ccccc3)cc2)cc1OC	CF NFkB inh 51.5, KKLEB cytotox -68.2
CNc1ccc(/C=C(\C#N)c2ccccn2)cc1[N+](=O)[O-]	none
O=C(NC(=S)Nc1nc2ccc(F)cc2s1)c1ccco1	KKLEB cytotox -71
CCOc1ccccc1N1CCN(C(=O)C2=CC=CN3CCS(=O)(=O)N=C23)CC1	none (no result: CHOP inh)
CCOC(=O)N1CCN(C(=O)CSCC(=O)Nc2nc(-c3ccc(-c4ccccc4)cc3)cs2)CC1	CHOP inh 85.2
COC(=O)c1cccc(C(=O)N2CCCC(Nc3ccc(C)c(C)c3)C2)c1 (configuration not stated)	none (no result: CHOP inh)
O=C(NCCCN1CCOCC1)C(=O)NCC1OCCN1S(=O)(=O)c1ccc(Cl)cc1 (configuration not stated)	none (no result: CHOP inh, TRPM1 prom inh)
Cc1ccc(NC(=S)N/N=C/c2ccc(Cl)c([N+](=O)[O-])c2)cc1	Peg3 prom inh 86, CHOP inh 80
COc1ccc(Nc2nc(NC(C)(C)C)nc(N3CCOCC3)n2)c(OC)c1	none
O=C(c1ccncc1)N1CCN(S(=O)(=O)c2ccc(F)cc2)CC1	none (no result: CHOP inh)
Cc1cc(OCC(O)CNC(C)c2ccccc2)ccc1C(C)C (configuration not stated)	Peg3 prom inh 107 (no result: CHOP inh)
Nc1nc(CCl)nc(Nc2ccc3ccccc3c2)n1	CF NFkB inh 78
